# From PubChem BioAssay AID434931 (National Center for Advancing Translational Sciences (NCATS), 2010)
# “And” between values parts separate entries of the source, which are not always exact repeats. Equal values may be shown once. Results filed as inconclusive are left out. The source made the active and inactive calls. Calls come from the whole dose curve; as a rule, active = well fitted inhibition curve with a large enough effect; inconclusive = small, poorly fitted or top-dose-only effect, or another doubt; inactive = no such curve, though single readings can be large or run the other way.
# Molecular target: Neuropeptide S receptor (Homo sapiens) (UniProt Q6W5P4)
# Test: Confirmation Concentration-Response Assay for Antagonists of the Neuropeptide S Receptor: Robust Characterization of Calcium Signal Transduction
# Settings: CHO-NPSR cells, NPS-induced calcium fluorescence (FDSS); series mostly up to 31.6 µM; activity, negative = inhibition: at the top concentration
# Chain of Neuropeptide S receptor (Homo sapiens) (Q6W5P4 whole entry, looked up): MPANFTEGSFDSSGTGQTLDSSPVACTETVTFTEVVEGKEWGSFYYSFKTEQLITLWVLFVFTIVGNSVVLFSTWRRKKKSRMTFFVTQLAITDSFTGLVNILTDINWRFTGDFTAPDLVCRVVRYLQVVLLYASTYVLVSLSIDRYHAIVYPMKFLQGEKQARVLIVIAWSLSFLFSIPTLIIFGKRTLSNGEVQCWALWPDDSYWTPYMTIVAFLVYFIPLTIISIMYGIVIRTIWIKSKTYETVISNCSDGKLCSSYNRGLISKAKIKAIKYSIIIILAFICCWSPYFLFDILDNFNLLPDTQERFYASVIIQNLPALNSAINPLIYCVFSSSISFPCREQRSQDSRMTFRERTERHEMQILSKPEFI
Structure (SMILES),Potency,"activity, negative = inhibition"
COc1cccc(C2c3c(ncn(Cc4cccs4)c3=N)Oc3ccc4ccccc4c32)c1 (stereo not drawn),3.1 µM (active),
COc1cccc(C2c3c(ncn(-c4ccccc4)c3=N)Oc3ccc4ccccc4c32)c1OC (stereo not drawn),0.981 µM (active),
COc1cccc(C2c3c(ncn(-c4ccc(Br)cc4)c3=N)Oc3ccc4ccccc4c32)c1 (stereo not drawn),3.1 µM (active),
COc1cccc(C2c3c(ncn(-c4ccccc4-c4ccccc4)c3=N)Oc3ccc4ccccc4c32)c1 (stereo not drawn),8.74 µM (active),
COc1cccc(C2c3c(ncn(-c4ccc(-c5ccccc5)cc4)c3=N)Oc3ccc4ccccc4c32)c1 (stereo not drawn),,-2.66% (inactive)
COc1cccc(C2c3c(ncn(-c4ccc(F)cc4)c3=N)Oc3ccc4ccccc4c32)c1 (stereo not drawn),2.2 µM (active),
COc1cccc(C2c3c(ncn(-c4cccc(C)c4)c3=N)Oc3ccc4ccccc4c32)c1 (stereo not drawn),3.91 µM (active),
COc1cccc(C2c3c(ncn(-c4ccccc4)c3=N)Oc3ccc4ccccc4c32)c1 (stereo not drawn),1.55 µM (active) and 139 nM (active),
COc1cccc(C2c3c(ncn(-c4cccc(OC)c4)c3=N)Oc3ccc4ccccc4c32)c1 (stereo not drawn),0.391 µM (active),
CCC(C)(CCN1CCOCC1)N(Cc1cc2ccccc2n(C)c1=O)C(=O)C1CCCCC1 (stereo not drawn),0.00135 µM (active),
O=C(c1ccccc1)N(C(=O)c1ccccc1)c1ncnc2c1C(c1ccccc1)c1c(ccc3ccccc13)O2 (stereo not drawn),0.438 µM (active),
COc1ccc(C2c3c(nc(CCCc4ccccc4)[nH]c3=O)Oc3ccc4ccccc4c32)cc1OC (stereo not drawn),,19.1% (inactive)
Fc1ccc(-c2c(P(=S)(c3ccccc3)c3ccccc3)n3ccccc3[n+]2C/C=C/c2ccccc2)cc1,0.0201 µM (active),
